Hits are enriched below; roughly 3.3% of the tested compounds scored in any of these assays.
RE007 growth inh: less growth of the S. pombe RE007 Vpr strain; S. pombe RE007 Vpr strain, BacTiter-Glo ATP luminescence, 24 h; Potency, µM (highest dose often 92.2 µM), for inactives: at the top dose activity change, negative = less growth, hits mostly inhibitors; 360,000 tested, 0.21% active; AID 651644; active means well fitted falling curve with a large enough effect; inconclusive means small, poorly fitted or top-dose-only effect; inactive means no such curve, though single readings can be large or run the other way; further: on the % scale 0 is the no-effect control and ±100 the full control effect; nearly all actives have a fitted effect of over 50% in size
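Fission yeast strain RE007, carrying one chromosomally integrated HIV-1 vpr copy, was seeded at OD 0.01 in PMG+AL medium with 23 nL pinned compound. After 24 h at 30 °C and 99% humidity, viability was read by BacTiter-Glo luminescence.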
LmPK inh: LmPK (Leishmania mexicana) enzyme inhibition; Q27686; purified LmPK, Kinase-Glo ATP luminescence, 1 h; Potency, µM (series often up to 57.5 µM), without a hit: at the top dose activity change, negative = inhibition, usual class: inhibitors; 290,000 tested, 0.37% active; further: on the % scale 0 is the no-effect control and ±100 the full control effect
Target sequence (Q27686 whole entry, looked up): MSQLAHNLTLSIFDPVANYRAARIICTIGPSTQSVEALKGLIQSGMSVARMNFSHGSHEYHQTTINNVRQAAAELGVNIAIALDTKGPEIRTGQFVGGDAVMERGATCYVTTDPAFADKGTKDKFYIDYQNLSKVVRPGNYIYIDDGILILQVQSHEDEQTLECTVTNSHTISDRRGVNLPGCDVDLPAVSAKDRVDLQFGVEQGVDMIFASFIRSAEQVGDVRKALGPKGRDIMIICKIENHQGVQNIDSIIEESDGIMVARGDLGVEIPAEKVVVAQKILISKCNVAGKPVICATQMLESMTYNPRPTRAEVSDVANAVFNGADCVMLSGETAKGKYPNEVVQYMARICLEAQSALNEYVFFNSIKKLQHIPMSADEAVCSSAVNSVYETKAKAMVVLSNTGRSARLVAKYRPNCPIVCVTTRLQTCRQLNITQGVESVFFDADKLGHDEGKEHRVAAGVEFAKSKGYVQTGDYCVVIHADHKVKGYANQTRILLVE
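Pyruvate kinase activity monitored as ATP production (luciferase luminescence). Conditions: 0.1 nM enzyme, 0.5 mM PEP, 0.1 mM ADP, 1 h, RT; normalized against uninhibited and no-enzyme wells.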
SARS PLpro yeast: inhibitors of SARS-CoV papain-like protease in yeast; S. cerevisiae expressing SARS-CoV PLpro, growth rescue; Potency, µM (series often up to 32.9 µM), without a hit: at the top dose activity, positive = growth rescue, hits mostly activators; 330,000 tested, 0.19% active; calls by dose curve; further: 0% is about no effect; nearly all actives have a fitted effect of over 55% in size
Sm TGR block: S. mansoni TGR enzyme inhibition. Q962Y6. purified TGR, DTNB reduction, TNB absorbance 405 nm. Potency, µM (titrated, usually from 114 µM), for inactives: top-dose activity change, negative = inhibition, actives largely listed as inhibitors. 360,000 tested, 3% active. AID 485364; further: on the % scale 0 is the no-effect control and ±100 the full control effect; nearly all actives have a fitted effect of over 60% in size
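Kinetic colorimetric format: TGR-catalysed, NADPH-driven DTNB reduction monitored via TNB absorbance. Enzyme dispensed at 20 nM; compound exposure 15 min at room temperature before reaction start.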
TbPYK inhibitor: inhibitors of Trypanosoma brucei pyruvate kinase; Q57TT1; TbPYK enzyme, Kinase-Glo Plus ATP luminescence, 45 min; Potency, µM (titrated, usually from 76.8 µM), without a hit: at the top dose activity, negative = inhibition, most hits filed as inhibitors; 410,000 tested, 0.12% active; further: on the % scale 0 is the no-effect control and ±100 the full control effect; nearly all actives have a fitted effect of over 50% in size
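Activity of T. brucei pyruvate kinase was followed by Kinase-Glo Plus luminescence after the enzyme reacted 45 min at room temperature with 130 uM ADP (final) and substrate. Test compounds were added before ADP at multiple concentrations.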
NS1 inh: inhibitors of influenza NS1 protein function. 270,000 tested, 0.4% active. Potency, µM (doses to about 46.1 µM), for the others: at the top dose activity, positive = more growth; calls by dose curve; further: actives are rising curves; nearly all actives have a fitted effect of over 50% in size
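Read-out: OD600 growth recovery of NS1-expressing budding yeast. Cells grown overnight at 30C in -URA glucose medium, washed, resuspended and diluted 1:100 in 2% galactose assay medium, pH 6.0. Same strain lacking NS1 served as positive control.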
Numbers without * were called inactive; ? = inconclusive; . = no result shown; [ ] = dose if it differs, or a comment. Unless noted, the call rests on the fitted dose curve; in most records, active means well fitted curve in the direction sought with a large enough effect; inconclusive means small, poorly fitted or top-dose-only effect, or another doubt; inactive means no such curve, though single readings can be large; an effect the other way counts as inactive or inconclusive. Potency means the concentration at half of the fitted maximal effect.

SMILES	RE007 growth inh	LmPK inh	SARS PLpro yeast	Sm TGR block	TbPYK inhibitor	NS1 inh
CCCn1cc2c(c1-c1ccc(C)cc1)c(=O)n(C)c(=O)n2C	16%	0%	0%	0%	-1%	-5%
Cc1cccc(N2C(=O)C(Cl)=C(Nc3c(C)n(C)n(-c4ccccc4)c3=O)C2=O)c1C	-1%	0%	0%	8.9µM*	-8%	5%
CCOc1ccccc1CNC(=O)c1cc(-c2ccc(OC)cc2)nc2ccc(C(C)C)cc12	.	.	.	2%	1%	.
CCNc1nc(C)cc(COC)c1C#N	-11%	0%	?	25µM*	-13%	0%
CC1CN(C(=O)c2ccc(COc3ccc(C(C)C)cc3)o2)CC(C)O1 (stereo not drawn)	0%	3%	0%	40µM*	-4%	6%
COc1ccc(Cl)cc1NS(=O)(=O)c1cccc(C(=O)NCC(c2ccco2)N(C)C)c1 (stereo not drawn)	-6%	-5%	5%	13µM*	-3%	-1%
CC(=O)N[C@@H]1CONC1=O	.	.	.	.	.	-1%
Cc1ccc(NC(=O)COC(=O)C(NS(=O)(=O)c2ccc(Cl)cc2)C(C)O)cc1C (stereo not drawn)	28%	6%	?	45µM*	-10%	-6%
COCCn1c(C)cc(O)c(C(c2ccc(Cl)cc2)N2CCN(c3ccccc3)CC2)c1=O (stereo not drawn)	.	.	.	2.8µM*	-11%	.
Oc1ccc(/C=N/N2CCN(C3c4ccccc4-c4ccccc43)CC2)cc1	-6%	3%	1%	0%	4%	8%
CC1(C)C[C@H]2C=C(C=O)[C@]3(C=O)C[C@]3(C)[C@H]2C1	4%	6%	-75%	50µM*	0%	-37%
CCSc1nnc(NC(=O)C2CCN(S(=O)(=O)c3cc(C(F)(F)F)ccc3Cl)CC2)s1	3%	0%	7%	89µM*	2%	16%
Cc1ccc(C2(C)NC(=O)N(CC(=O)NCc3cccc(Cl)c3)C2=O)cc1 (stereo not drawn)	-6%	6%	1%	5%	-10%	0%
O=C(O)CCCCCNC(=O)/C(=C\c1ccco1)NC(=O)c1ccco1	-4%	21%	-5%	100µM*	10%	-2%
c1ccc(C[n+]2cccc(-c3ccccc3)c2)cc1	-4%	-1%	2%	1%	-5%	9%
COC(=O)c1ccc2c(=O)n(CCCCCC(=O)NCCc3ccc(Cl)cc3)c(=O)[nH]c2c1	.	.	.	-1%	2%	.
O=c1c2cc(N3CCOCC3)ccc2[nH]c(=S)n1Cc1cccc(Cl)c1	16%	-1%	5%	11%	-10%	11%
CC(C)CC(NC(=O)/C(=C\c1ccco1)NC(=O)c1ccco1)C(=O)O (stereo not drawn)	-9%	19%	4%	35µM*	-11%	7%
C=CCNC1=C(Cl)C(=O)N(Cc2ccccc2)C1=O	48%	-2%	-3%	40µM*	-6%	-17%
O=C(O)c1cc(-c2ccc(-c3ccccc3)cc2)nc2cc3ccccc3cc12	.	.	.	.	.	-8%
CCOc1ccc(C(=O)N2CCc3cc(OC)c(OC)cc3C2COc2ccc3c(C)cc(=O)oc3c2)cc1OCC (stereo not drawn)	.	.	.	0%	1%	.
COc1cccc(CC(=O)N2CCc3nc(-c4ccccc4)c4c(c3C2)CO[C@@H](C)C4)c1	.	0%[11.5 µM]	.	.	.	.
CC(=O)c1ccc(NC(=S)NC(=O)/C=C/c2ccco2)cc1	-8%	8%	5%	20µM*	-1%	29%
CCOC(=O)c1noc2ncn(CC(=O)Nc3cccc(C(F)(F)F)c3)c(=O)c12	.	.	.	3%	0%	.
Cc1cc(C(=O)NNC(=S)NC(=O)/C=C/c2ccccc2Cl)n[nH]1	1%	5%	10µM*	-27%	-21%	17%
SMILES	RE007 growth inh	LmPK inh	SARS PLpro yeast	Sm TGR block	TbPYK inhibitor	NS1 inh
Cc1cccc(S(=O)Cc2ccc(C(=O)N3CCOCC3)o2)c1 (stereo not drawn)	8%	-3%	-5%	45µM*	-7%	8%
Cc1cc(F)ccc1N1CCC(N2CCN(C(C)C)C(CCO)C2)CC1 (stereo not drawn)	-17%	6%	-4%	40µM*	7%	-9%
COc1ccc2oc(=O)cc(CN3CCN(c4ccccc4OC)CC3)c2c1	.	.	.	1%	-3%	.
S=c1[nH]nc(-c2cccc(Cl)c2)n1/N=C/c1ccco1	35%	-3%	1%	40µM*	?	10%
COc1ccc2nc(NCN3C(=O)c4ccccc4C3=O)sc2c1	.	.	.	.	.	-4%
COc1ccc(/C(N)=N/OC(=O)c2ccc(OC)c([N+](=O)[O-])c2)cc1OC	9%	3%	-1%	25%	3%	0%
O=C1CC(N2CCN(c3ccc(F)cc3)CC2)C(=O)N1c1ccc(F)cc1 (stereo not drawn)	-2%	-4%	-13%	-13%	0%	8%
O=S1(=O)C=C(Sc2nnc(-c3ccccc3)o2)c2ccccc21	10µM*	0%	-20%	0.5µM*	?	-143%
Cc1oc(-c2ccc(Cl)cc2)nc1CS(=O)CC(=O)NCCCN(C)C1CCCCC1 (stereo not drawn)	-20%	10%	.	0%	1%	4%
N#C/C(=C\NC(=S)c1ccncc1)c1nc2ccccc2s1	.	.	.	.	.	0%
O=C(Nc1nc2n(n1)C(c1ccccc1)C=C(c1ccccc1)N2)c1ccco1 (stereo not drawn)	-5%	0%	7%	1.8µM*	-9%	17%
O=[N+]([O-])c1ccc2c(c1)ncn2-c1ccccc1	-3%	-3%	29%	0%	-7%	-1%
CC1CC(C)(C)Nc2ccc(N=O)cc21 (stereo not drawn)	-27%	-5%	-5%	14µM*	-3%	.
Cc1ccc(OCC(=O)c2ccc(Cl)s2)c([N+](=O)[O-])n1	-19%	2%	2%	3.5µM*	3%	.
COc1ccc(C(=O)Nc2ccc3c(c2)OCCO3)cc1	9%	25µM*	-5%	-2%	-19%	-7%
Cc1nn2c3c(cnc2c1-c1ccccc1)C(=O)CC(c1ccccc1)C3 (stereo not drawn)	-3%	5%	3%	12%	4%	3%
C#CCOCCOCCOCCNc1nc(N2CCN(C(=O)[C@H]([C@@H](C)CC)n3cc([C@@H](N)Cc4ccc(O)cc4)nn3)CC2)nc(N2CCN(C(=O)[C@H](CCCCN)n3cc([C@@H](N)C(C)CC)nn3)CC2)n1 (stereo partly drawn)	2%	9%	-2%	-3%	-1%	1%
CCCN(C(=O)CCl)C1=CCCCC1	8%	2%	1%	11µM*	0%	.
CCCn1nnc(NC(=S)NC(=O)c2cccs2)n1	-24%	?	-6%	-34%	3%	-2%
CCn1c2ccccc2c2cc(NC(=O)CSc3nnc(-c4ccc(OC)c(OC)c4)n3N)ccc21	-8%[3.69 µM]	3%	-23%	-25%	.	-1%

Bioassay records deposited in PubChem by National Center for Advancing Translational Sciences (NCATS).
